Bioassay records: PubChem, National Center for Advancing Translational Sciences (NCATS)
This is a sample that favours compounds with a hit; in the whole collection about 3.2% have one here.
TRb SRC2 PPI: TRbeta-SRC2 interaction inhibition | P10828 | TRbeta-SRC2 peptide binding, fluorescence polarization; receptor liganded with 1 µM T3 | Potency, µM (top dose mostly 106 µM), for the others: top-dose activity change, negative = inhibition, most hits filed as inhibitors | AID 1469 | actives 0.065% (n = 280,000);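 further: plate controls were bound peptide for no effect and peptide without receptor for full effect; nearly all actives have a fitted effect of over 50% in size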
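Human TRb LBD (0.6 uM) plus Texas Red-labeled SRC2 peptide (20 nM), 1uM T3, 5% DMSO, 5 hr at ambient temperature. Decreased polarization (555/632 nm) flags inhibition; data normalized to free and bound peptide controls.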
Tau fluor cs: counter-screen for tau fibril formation inhibitors | tau K18 P301L Alexa594 fluorescence, heparin fibrillization | Potency, µM (series often up to 57.7 µM), for the others: top-dose activity change, negative = decrease | actives 0.93% (n = 280,000); further: nearly all actives have a fitted effect of over 55% in size
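Human K18 P301L tau (15 uM unlabeled plus 0.24 uM Alexa 594-labeled, final) in 100 mM sodium acetate pH 7 was mixed with compound and 20 uM heparin and incubated 6 hr at 37 C.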
TR SRC2 fluor cs: alters Texas Red total fluorescence, flagging assay interference; TRb/SRC2 Texas Red total fluorescence interference; Potency, µM (highest dose often 106 µM), for the others: top-dose fluorescence change, negative = quenching; actives 0.29% (n = 280,000); active means well fitted curve in either direction with a large enough effect; inconclusive means small, poorly fitted or top-dose-only effect
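Human TRβ ligand-binding domain (0.6 uM) and Texas Red SRC2 peptide (20 nM) in Tris buffer with 1 uM T3 and 5% DMSO were incubated with pinned compound for 5 hr at ambient temperature. Total fluorescence was computed as S + 2P (555/632 nm).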
Tau fibril ThT: tau fibrillization inhibition (ThT binding); P10636; AID 1460; actives 2.1% (n = 270,000); recombinant tau K18 P301L (four-repeat tau fragment), heparin-induced fibrillization, ThT fluorescence; Potency, µM (highest dose often 57.4 µM), for the others: top-dose activity, negative = inhibition, usual class: inhibitors; further: nearly all actives have a fitted effect of over 55% in size
Target sequence (P10636 561-689 P618L limits assumed): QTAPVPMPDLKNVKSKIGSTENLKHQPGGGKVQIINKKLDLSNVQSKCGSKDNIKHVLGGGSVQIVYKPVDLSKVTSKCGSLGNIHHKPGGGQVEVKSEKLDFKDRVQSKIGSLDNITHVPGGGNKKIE
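In this qHTS, human K18 P301L tau is incubated with compound and heparin for 6 hr at 37 C, and Thioflavin T fluorescence then reports fibril load.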
Tau FP inhib: blocks human tau fibril formation measured by polarization; P10636; actives 0.39% (n = 280,000); K18 P301L tau heparin fibrillization, Alexa594 FP, 6 h; Potency, µM (top dose mostly 57.7 µM), inactives show top-dose activity, negative = inhibition, actives largely listed as inhibitors; further: nearly all actives have a fitted effect of over 55% in size
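Recombinant K18 P301L […], labeled with Alexa 594 at 0.24 uM over 15 uM unlabeled; heparin inducer 20 uM final; 37 C, 6 hr; FP endpoint.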
RGS12 GoLoco inh: inhibitors of human Gai1-RGS12 GoLoco interaction (red fluorophore). P63096. AID 880. Potency, µM (top dose mostly 61.6 µM), inactives show top-dose activity, negative = inhibition, actives largely listed as inhibitors. actives 0.44% (n = 230,000). Gai1:RGS12 GoLoco peptide FP, rhodamine, 10 min; active means well fitted inhibition curve with a large enough effect, not every such curve was filed as active; inactive means no such curve, though single readings can be large or run the other way; further: nearly all actives have a fitted effect of over 30% in size
Target sequence (P63096 whole entry, looked up): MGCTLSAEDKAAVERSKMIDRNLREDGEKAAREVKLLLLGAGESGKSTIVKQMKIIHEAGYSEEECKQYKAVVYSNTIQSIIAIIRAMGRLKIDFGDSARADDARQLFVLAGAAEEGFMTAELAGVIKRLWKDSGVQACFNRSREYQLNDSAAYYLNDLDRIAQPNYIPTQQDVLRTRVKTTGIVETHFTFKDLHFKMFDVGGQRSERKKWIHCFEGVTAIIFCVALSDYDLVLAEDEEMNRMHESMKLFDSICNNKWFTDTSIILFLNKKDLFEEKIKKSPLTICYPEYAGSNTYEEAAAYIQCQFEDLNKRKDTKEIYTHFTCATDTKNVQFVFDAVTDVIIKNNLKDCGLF
An asterisk follows results filed as active; ? = inconclusive; · = no result shown; ! = a repeat was not active; [ ] = another dose, or the depositor's remark. Unless noted, the call rests on the fitted dose curve; in most records, active means well fitted curve in the direction sought with a large enough effect; inconclusive means small, poorly fitted or top-dose-only effect, or another doubt; inactive means no such curve, though single readings can be large; an effect the other way counts as inactive or inconclusive. Unless noted, on the % scale 0 is the no-effect control and ±100 the full control effect; potency means the concentration at half of the fitted maximal effect.

SMILES	TRb SRC2 PPI	Tau fluor cs	TR SRC2 fluor cs	Tau fibril ThT	Tau FP inhib	RGS12 GoLoco inh
CN(C)[C@@H]1C(=O)C(C(=O)NCN2CCCC2)=C(O)[C@@]2(O)C(=O)C3=C(O)c4c(O)cccc4[C@@](C)(O)C3CC12 (stereo partly specified)	-18.4%	?	?	14.1µM*	?	-31.5%
C[C@H]1CC[C@@H]2N(C1)C[C@H]1[C@@H]3C[C@H]4[C@@H](C/C(=N\O)[C@H]5C[C@@H](O)CC[C@@]54C)[C@@H]3CC[C@H]1[C@]2(C)O	-1.7%	-7.2%	-0.5%	-1.3%	1.8%	4.0%
N#C/C(=C\c1ccc(-c2cc(Cl)ccc2Cl)o1)C(=O)Nc1ccccc1C(=O)O	2.1%	-7.0%	-10.4%	7.08µM*	-3.9%	·
O=C(/C=C/c1ccc(O)c(O)c1)c1ccccc1O	4.9%	?	-5.2%	12.6µM*	?	45.4%
O=C(Nc1cccc(C(F)(F)F)c1)Nc1cc(Cl)ccc1C(=O)O	7.2%	·	0.7%	·	·	·
Oc1ccc(NC(=S)Nc2ccc(O)cc2)cc1	?	?	-3.7%	10µM*	?	-19.3%
CCOC(=O)c1ccc(Cl)c(NC(=O)c2ccc(-c3ccccc3)cc2)c1	-5.0%	4.1%	-2.7%	3.5%	-3.6%	6.7%
Nc1ccc(N=Nc2ccc(-c3ccc(O)cc3)cc2)c2ccc(S(=O)(=O)O)cc12	·	·	·	·	·	5.8%[14.2 µM]
Cc1cc2sc(C)[n+](CCCOS(=O)(=O)O)c2cc1C	·	·	·	·	·	29.9%[14.2 µM]
CCOC(=O)/C=c1\s/c(=C(\C#N)C(=O)NC)n(-c2ccccc2)c1=O	-2.1%	-7.2%	5.6%	?	-5.9%	23.5%
CCOC(=O)/C(C#N)=C/C=C1\C=Cc2ccccc2N1CC	-2.4%	-29.8%	-0.3%	1.58µM*	-10.3%	108.5%
CCCC[C@H]1C2=C3[C@@H](CC(C(=O)OC)=C[C@@H](C(=O)OC)[C@H]3C(C)(C)C2=O)n2c(=O)n(C)c(=O)n21	1.6%	·	-1.5%	·	·	·
CC(=O)Nc1ccc(S(=O)(=O)N2CCc3nc(-c4ccccc4)c4c(c3C2)CO[C@@H](C)C4)cc1	-2.9%[11.2 µM]	-7.6%[11.6 µM]	-5.6%[11.2 µM]	-0.1%[11.5 µM]	-4.8%[11.6 µM]	2.6%[14.2 µM]
Oc1ccc(/C=C/c2cc(O)cc(O)c2)cc1	2.5%	?	?	10µM*	?	11.0%
CCOc1ccc(CCNC(=O)C2CCN(c3ncnc4c3nc3n4CCCCC3)CC2)cc1	-9.4%	-0.4%	22.4µM*[quencher]	-6.8%	-1.1%	·
COc1ccc(CNS(=O)(=O)c2cc(C(=O)Nc3cc(Cl)cc(Cl)c3)ccc2F)cc1	1.8%	3.55µM*[quencher]	-0.2%	7.6%	3.55µM*	·
CC1(OC(=O)c2ccc(Cl)nc2)C(=O)C=C2C=C(c3ccc(C#N)cc3)OC=C2C1=O (stereo unspecified)	6.4%	?	-0.5%	25.1µM*	?	12.8%
NOCc1ccccc1	-5.3%	·	-8.7%	·	·	·
O=C(O)c1cc(O)c2c(c1)C(=O)c1cccc(O)c1C2=O	1.1%	17.8µM*![quencher]	?	17.8µM*	?	-10.1%
CCC1=C2CC[C@H]3C(=O)N(c4ccccc4)C(=O)[C@H]3[C@H]2[C@@]2(C)C(=O)N(Cc3ccccc3)C(=O)N2C1=O	3.8%	1.7%	-2.9%	-6.9%	6.6%	-3.4%
COc1cc(NC(=O)Nc2cccc(C(C)=O)c2)cc(OC)c1OC	-4.8%	?	-5.7%	-18.9%	?	9.0%
CN=c1scc(-c2ccccc2F)n1/N=C/c1ccc(O)c(O)c1O	-4.2%	25.1µM*[quencher]	-22.9%	14.1µM*	?	41.9%
O=Nc1c(-c2c(O)[nH]c3cc(Br)ccc23)[nH]c2ccccc12	7.6%	8.91µM*[quencher]	-3.9%	2.24µM*	?	138.0%
CCCN(CCC)C1=CC(=[N+]2CCCC2)CC(C)(C)C1	-4.1%	9.2%	-1.1%	5.0%	-2.2%	7.94µM*
O=C(NCCNCCO)C1(C(F)(F)F)CC(CCc2ccccc2)CCCO1 (stereo unspecified)	1.2%	·	-2.3%	·	·	·
SMILES	TRb SRC2 PPI	Tau fluor cs	TR SRC2 fluor cs	Tau fibril ThT	Tau FP inhib	RGS12 GoLoco inh
COc1ccccc1C(=O)Nc1ccc2nc(N3CCC(C)CC3)cc(C)c2c1	9.3%	7.94µM*[quencher]	-2.8%	8.91µM*	17.7%	·
CCN(C(=O)COc1cccc2cccnc12)C1CCS(=O)(=O)C1 (stereo unspecified)	3.8%	-27.7%	1.2%	25.1µM*	?	4.2%
CCCCCCCCOc1ccc(C2OC34CCCCC3C(C#N)(C#N)C2(C#N)C(=N)O4)cc1 (stereo unspecified)	-18.9%	-17.7%	5.1%	?	-8.4%	28.2µM*
CC1CC(CC(=O)NNc2nc(-c3ccccc3)cs2)C(=O)O1 (stereo unspecified)	3.7%	-7.7%	-1.6%	-14.0%	0.7%	-2.4%
COc1cc(O)cc(O)c1C(=O)/C=C/c1ccccc1	7.7%	-19.3%	-2.7%	?	-5.7%	6.2%
Nc1nc2c(c(=O)[nH]1)C(c1cccc3ccccc13)C1=C(N2)c2ccccc2C1=O (stereo unspecified)	2.3%	?	-7.1%	10µM*	-9.7%	0.5%
c1ccc(C(OC2CCCN(CCc3ccc4c(c3)OCO4)C2)c2ccccc2)cc1 (stereo unspecified)	0.0%	·	0.1%	·	·	·
Cc1ccc(CNC(=O)c2cc(=O)c3cc(C)cc(C)c3o2)cc1	-14.0%	-18.4%	3.98µM*[quencher]	-10.9%	?	·
O=C1c2ccccc2C(=O)c2c1oc(C(F)(F)F)c2C(=O)c1ccccc1	-3.8%	?	-4.5%	?	-4.0%	-32.1%
Cc1nc(NC(=O)/C=C/c2ccccc2)n[nH]1	0.1%	-2.7%	0.6%	15.8µM*	?	1.1%
CN(C)c1ccc(/C=C2/C=C(c3ccc4c(c3)CCCC4)OC2=O)cc1	-0.3%	?	-0.9%	3.16µM*	?	43.8%
Cc1[nH]c2ccccc2c1C(C#N)(C#N)C1C(=O)c2ccccc2C1=O	-0.6%	4.47µM*[quencher]	-4.1%	6.31µM*	?	-6.6%
O=C(Nc1ccc([N+](=O)[O-])cc1)Nc1ccc2c(c1)OCCO2	0.0%	8.91µM*[quencher]	-4.2%	?	?	-0.7%
CC1CCN(c2ccc(-c3cccc(NS(=O)(=O)c4ccc(F)cc4F)c3)nn2)CC1	-19.3%	-19.1%	8.91µM*[quencher]	-3.9%	-6.6%	·
COC(=O)C(C(=O)OC)[C@@H](NC(=O)OCc1ccccc1)c1ccccc1	4.6%	-2.3%	1.4%	-4.5%	2.3%	1.2%
